Compounds with a hit are over-represented: about 20% of the library has one in this group of screens.
Pf growth 96h = P. falciparum growth inhibition at 96 hour, primary screen for plastid delayed-death inhibitors | P. falciparum luciferase reporter growth, 96 h | 6.9% of 320,000 active | Potency, µM (highest dose often 28.7 µM), most hits filed as inhibitors | AID 504834
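Two parasite generations (96 h, 37 C, 5% CO2) of compound exposure in infected erythrocytes (0.05% parasitemia, 2% hematocrit). Luciferase-reporter P. falciparum; decreased luminescence indicates inhibited growth, aimed at apicoplast-acting delayed death.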
HCMV inh = blocks human cytomegalovirus replication. HFF cells, HCMV-luciferase reporter, 72 h; active compounds read low. activity change, negative = inhibition, % at 57.5 µM. 4.5% of 410,000 active; in the data active = activity change below about -60%; inconclusive = no clear call, values can overlap the other calls; inactive = above about -39%
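Compounds were evaluated in HFFs infected with an HCMV luciferase reporter virus (MOI 1 PFU/cell). Luciferase in lysates collected 72 h post infection served as the replication measure.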
Shiga inhibitor = blocks Shiga toxin action in Vero cells; 9.2% of 290,000 active; Vero cells, Shiga toxin protein synthesis inhibition reporter; inhibition, % at 38.7 µM; in the data active = inhibition mostly above about 28%, no sharp cut-off; inactive = mostly below about 43%
Pf growth 48h = inhibits P. falciparum growth in the first generation, 48 h; 5.9% of 310,000 active; Potency, µM (highest dose often 28.7 µM), usual class: inhibitors; P. falciparum luciferase growth in erythrocytes, 48 h
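In quantitative HTS format, infected erythrocytes bearing luciferase-reporter parasites were treated for a single generation at 37 C. Luminescence after adding detection reagent served as the growth measure.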
Cycloheximide cs = counter-screen hit for Shiga toxin inhibitors, cycloheximide | cell reporter, cycloheximide protein synthesis inhibition counterscreen | max response, % | 12% of 300,000 active | AID 2314; in the data active = max response mostly above about 13%, no sharp cut-off; inactive = mostly below about 14%; note: read at 38.3 µM for the half of the compounds with a filed dose
Of the large screens only hits and unclear results are named; the others gave an inactive call. Unless noted, calls come from the whole dose curve; as a rule, active = well fitted inhibition curve with a large enough effect; inconclusive = small, poorly fitted or top-dose-only effect, or another doubt; inactive = no such curve, though single readings can be large or run the other way.

O=C(N/C(=C/c1cccc([N+](=O)[O-])c1)C(=O)N1CCOCC1)c1ccc(Br)cc1	Pf growth 48h inconclusive
CCNc1nc(NCC)n2c(SCC(=O)Nc3ccc(CC)cc3)nnc2n1	Pf growth 96h inconclusive, Pf growth 48h 10µM (no result: HCMV inh, Shiga inhibitor, Cycloheximide cs)
CCOC(=O)C1OC1C(=O)N[C@@H](CC(C)C)C(=O)NCCC(C)C (some centres undefined)	none (no result: Pf growth 96h, HCMV inh, Pf growth 48h)
CC1(C)Cc2cccc(OCC(=O)N3CCN(S(=O)(=O)c4ccccc4)CC3)c2O1	Pf growth 96h 4.7µM, Pf growth 48h inconclusive
CCOC(=O)[C@H]1[C@H]2COc3ccccc3[C@@H]2N2C(=O)c3ccc(Cl)cc3NC(=O)[C@@]12C	Pf growth 96h inconclusive, Pf growth 48h inconclusive (no result: Shiga inhibitor, Cycloheximide cs)
O=c1cc2c(nn1Cc1c(Cl)cccc1Cl)-c1ccccc1CC2	Pf growth 96h 5.2µM (no result: Pf growth 48h)
O=C(Nc1cccnc1)c1ccc(NS(=O)(=O)c2cc([N+](=O)[O-])ccc2Cl)cc1	HCMV inh inconclusive
Cc1ccccc1Cn1cc(NC(=O)c2nn(C)cc2Cl)cn1	HCMV inh inconclusive, Shiga inhibitor 28
CC1CCCN(C(=O)CSc2ncccn2)C1 (centres undefined)	none
CC1CCN(S(=O)(=O)c2nnc(NC(=O)c3cccc(Cl)c3)s2)CC1	none
COc1ccc(C2(C)NC(=O)N(CC(=O)c3cc(C)n(C4CC4)c3C)C2=O)cc1 (centres undefined)	Pf growth 96h 3.7µM, HCMV inh inconclusive, Pf growth 48h inconclusive (no result: Shiga inhibitor, Cycloheximide cs)
COc1ccc(C(=O)C(=O)N2CCN(C(=O)OCc3ccccc3)CC2)cc1	none (no result: Pf growth 96h, Shiga inhibitor, Pf growth 48h, Cycloheximide cs)
COc1ccc(NC(=O)c2cc(-c3cc(Cl)ccc3OC)n[nH]2)cc1OC	none (no result: Pf growth 96h, Shiga inhibitor, Pf growth 48h, Cycloheximide cs)
CCn1c2ccccc2c2nc3cc(OC)c(OC)cc3nc21	Pf growth 96h 3.3µM
CC(C)n1ncc2c(C(=O)N3CCN(c4ccc(F)cc4)CC3)cc(-c3ccccc3)nc21	Pf growth 96h 12µM, HCMV inh -70, Pf growth 48h 12µM (no result: Shiga inhibitor, Cycloheximide cs)
S=C(Nc1ccc(Cl)cc1Cl)N1CCOCC1	none
COc1ccccc1-c1ccc(=O)n(CC(=O)NCc2ccco2)n1	Pf growth 96h inconclusive
O=C(CN1C(=O)COc2ccccc21)N1CCc2ccccc2C1	Pf growth 96h 10µM
CCOc1ccc2c(c1)OC(c1ccc(C)cc1)(C(F)(F)F)NC2=O (centres undefined)	Pf growth 96h 3.29µM, HCMV inh -83.0, Shiga inhibitor 52.9, Pf growth 48h 1.04µM, Cycloheximide cs 27.2
Nc1nnc(SCCCC(=O)c2ccccc2)s1	Cycloheximide cs 22.7
Cc1ccc(NC(=O)c2c(C(=O)Nc3ccccc3)sc3nc(C)cc(=O)n23)c(C)c1	none (no result: Pf growth 96h, Shiga inhibitor, Pf growth 48h, Cycloheximide cs)
COc1cccc(NC(=O)CSc2nc(=O)n(Cc3ccccn3)c3c2CCC3)c1	none (no result: Pf growth 96h, Shiga inhibitor, Pf growth 48h, Cycloheximide cs)
Cc1cc(C(=O)CCl)c(C)n1Cc1ccco1	HCMV inh -97
Oc1ccc2ccccc2c1C=Nc1ccc(N2CCOCC2)cc1	none (no result: Pf growth 96h)
CC(=O)Nc1ccc(S(=O)(=O)N2CCC(c3nc4ccc(C)cc4[nH]3)CC2)cc1	Pf growth 96h inconclusive, Pf growth 48h inconclusive
O=C(NCc1cccc(Cl)c1)c1cccc2c(-c3cccnc3)coc12	none (no result: Pf growth 96h, Shiga inhibitor, Pf growth 48h, Cycloheximide cs)
CCOC(=O)c1cccc(NC(=O)c2cc(S(=O)(=O)N3CCCCCC3)cn2C)c1	none (no result: Pf growth 96h, Shiga inhibitor, Pf growth 48h, Cycloheximide cs)
CCOC(=O)c1c(C)[nH]c(C(=O)COC(=O)C2CC2C)c1C (centres undefined)	Shiga inhibitor 60, Cycloheximide cs 47
COc1cc(SC#N)ccc1N=Cc1c(C)[nH]n(-c2ccc(C)c(C)c2)c1=O	HCMV inh -65.0, Pf growth 48h 5.22µM
Cc1cccc(N(CC(N)=O)C2SC(=O)N(Cc3cccc(C(=O)O)c3)C2=O)c1 (centres undefined)	none (no result: Pf growth 96h, Shiga inhibitor, Pf growth 48h, Cycloheximide cs)
COc1ccc(C2N(C(=O)c3ccccc3)CCN2C(=O)c2ccccc2)cc1	Pf growth 96h inconclusive, Pf growth 48h inconclusive
O=C(N/N=C/c1ccc(Br)s1)c1ccncc1	Pf growth 96h inconclusive, Pf growth 48h inconclusive
COc1ccc(/C=C/c2nc(S(=O)(=O)c3ccccc3)c(NCCCN(C)C)o2)cc1OC	Pf growth 96h inconclusive, Pf growth 48h 12µM
O=C(Cn1nnc2ccccc21)Nc1ccc(Cl)cn1	none
Cc1csc(Cn2c(CN(C)C)nc3ccccc3c2=O)n1	none
Cn1c(SCC(=O)N2CCCCCC2)nc2c(c1=O)SCC2	Pf growth 96h 4.7µM
O=C(CN1C(=O)S/C(=C\c2cccs2)C1=O)Nc1ccc(O)c(C(=O)O)c1	Pf growth 96h 10µM
